Measured values taken from PubChem BioAssay (NCATS).
Records with an inconclusive call do not appear. Active and inactive are the calls of the source. Unless noted, calls follow the shape of the dose curve; as a rule, active = well fitted curve in either direction with a large enough effect (not every such curve was filed as active); inconclusive = small, poorly fitted or top-dose-only effect, or another doubt; inactive = flat fitted curve, though single readings scatter.

What was measured:
[1] = molecular target: Lysosomal acid glucosylceramidase (Homo sapiens) (UniProt P04062); test: Glucocerebrosidase-p2 (AID 348; in the data active = potency below about 10 µM; also: potency is read from the fitted curve at half-maximal effect); details: purified GBA, blue fluorogenic substrate, 40 min
Sequence of Lysosomal acid glucosylceramidase (Homo sapiens) (P04062 whole entry, looked up): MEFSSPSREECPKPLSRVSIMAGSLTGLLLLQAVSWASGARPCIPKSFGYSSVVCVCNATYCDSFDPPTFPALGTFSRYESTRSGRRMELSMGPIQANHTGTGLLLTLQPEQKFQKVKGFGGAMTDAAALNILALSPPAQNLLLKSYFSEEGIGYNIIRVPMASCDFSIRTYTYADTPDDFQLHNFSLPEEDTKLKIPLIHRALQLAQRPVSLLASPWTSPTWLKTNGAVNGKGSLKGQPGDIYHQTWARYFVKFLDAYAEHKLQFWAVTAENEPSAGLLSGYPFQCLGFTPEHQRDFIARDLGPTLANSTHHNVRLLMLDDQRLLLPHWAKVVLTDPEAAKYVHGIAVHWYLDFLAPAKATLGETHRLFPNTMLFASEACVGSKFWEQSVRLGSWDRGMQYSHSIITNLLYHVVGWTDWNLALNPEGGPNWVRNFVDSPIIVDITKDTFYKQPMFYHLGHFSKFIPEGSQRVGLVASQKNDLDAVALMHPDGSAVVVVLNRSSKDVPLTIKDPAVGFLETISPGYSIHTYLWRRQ
Method in brief: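 Compounds titrated from 0.6 nM upwards against 0.2 nM enzyme in pH 5.9 citric acid/KH2PO4, taurocholate, tween-20; blue fluorogenic substrate 80 uM, 40 min room temperature, stopped and read Ex 365/Em 440 for AC50.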

[2] = AP1 Signaling Pathway (AID 357); details: ME-180 AP-1-bla reporter, EGF-induced, beta-lactamase ratio, 5 h; at 7.69 µM (top of the series) unless noted; also: % is scaled to controls: 0 for no effect and ±100 for the full control effect
Method in brief: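 ME-180 cells with beta-lactamase reporter under AP-1 response element, stimulated with EC50 EGF; compounds tested in titration series, 5 h at 37 °C. CCF4 substrate added 2.5 h at room temperature; 460/530 nm emission ratio gave %activity and AC50.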

[3] = NFAT Signaling Pathway (AID 444); details: Jurkat NFAT-bla M1, carbachol, beta-lactamase ratio, 5 h; at 7.69 µM (top of the series) unless noted;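 also: carbachol stimulus at about its EC50 of 1 µM final; % is scaled to controls: 0 for no effect and ±100 for the full control effect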
Method in brief: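 Read-out: CCF4 FRET ratio (460 nm/530 nm) after 1 h RT dye loading, used for %activity and AC50 from titration series. Cells: Jurkat NFAT-β-lactamase/M1 line, treated with compound plus 1 uM carbachol for 5 h, 37 °C.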

[4] = Stat Signaling Pathway (AID 446); details: ME-180 SIE beta-lactamase reporter, IL-6 stimulated, 5 h; at 7.69 µM (top of the series) unless noted;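 also: ME-180 cervical cancer cells given 40 pM IL-6 alongside compound; SIE-controlled beta-lactamase reporter measured as 460/530 nm FRET emission ratio; % is scaled to controls: 0 for no effect and ±100 for the full control effect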
Method in brief: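 Reporter line: ME-180 cervical carcinoma, SIE-beta-lactamase. Treatment: compound with 40 pM IL-6, 5 hrs, 37 C, in low-serum OPTI-MEM with 10 mM HEPES pH 7.3. Detection: 460/530 nm fluorescence.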

[5] = molecular target: Glucocorticoid receptor (Homo sapiens) (UniProt P04150); test: GR-GFP Redistribution (AID 450;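 active = compounds whose dose series gives a full or clear partial fitted curve of increased nuclear translocation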; also: potency is read from the fitted curve at half-maximal effect); details: U2OS GR-GFP nuclear translocation, laser cytometry, 2 h
Sequence of Glucocorticoid receptor (Homo sapiens) (P04150 whole entry, looked up, the tested form may be a part): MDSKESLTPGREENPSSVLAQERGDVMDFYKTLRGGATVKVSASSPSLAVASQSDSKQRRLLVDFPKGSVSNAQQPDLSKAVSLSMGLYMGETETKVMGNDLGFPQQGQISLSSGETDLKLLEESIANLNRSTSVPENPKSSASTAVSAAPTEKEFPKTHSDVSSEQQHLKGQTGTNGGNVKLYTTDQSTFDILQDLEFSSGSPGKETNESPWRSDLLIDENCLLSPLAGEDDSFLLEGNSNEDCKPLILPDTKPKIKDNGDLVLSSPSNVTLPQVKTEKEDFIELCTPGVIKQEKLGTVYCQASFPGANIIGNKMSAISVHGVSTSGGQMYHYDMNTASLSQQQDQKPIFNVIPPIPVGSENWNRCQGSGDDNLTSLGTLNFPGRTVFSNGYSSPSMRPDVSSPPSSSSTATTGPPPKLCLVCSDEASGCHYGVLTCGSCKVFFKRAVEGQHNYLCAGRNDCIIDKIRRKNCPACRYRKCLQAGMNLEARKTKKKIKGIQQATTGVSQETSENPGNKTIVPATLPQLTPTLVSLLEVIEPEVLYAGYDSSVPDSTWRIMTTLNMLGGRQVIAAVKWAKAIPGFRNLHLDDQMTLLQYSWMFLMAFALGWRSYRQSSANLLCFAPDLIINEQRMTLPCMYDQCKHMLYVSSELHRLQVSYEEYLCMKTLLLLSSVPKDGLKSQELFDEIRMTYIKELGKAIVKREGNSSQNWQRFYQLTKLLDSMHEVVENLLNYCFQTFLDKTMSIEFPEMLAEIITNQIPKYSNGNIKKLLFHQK

[6] = molecular target: Glucocorticoid receptor (Homo sapiens) (UniProt P04150); test: GR-EFC Redistribution (AID 451; calls by dose curve; also: potency is read from the fitted curve at half-maximal effect); details: CHO-K1 GR-EFC translocation, beta-gal luminescence, 2 h
Method in brief: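 Translocation of GR-ED fusion to nuclear EA restores b-gal, read by luminescence after 1 h room-temperature detection. Engineered CHO-K1 biosensor cells, 1,000/well, exposed 2 h at 37 C to titrations up to 46 uM final.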

[7] = molecular target: Mitogen-activated protein kinase 10 (Mus musculus) (UniProt Q61831); test: JNK3 AlphaScreen Assay (AID 530); details: JNK3 lysate, c-Jun phosphorylation; series mostly up to 57.1 µM;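 also: kinase came from lysate of stimulated human HepG2 cells; signal reports phosphorylation of biotinylated GST-cJun 1-79 at Ser73 with 10 µM ATP; % is scaled to controls: 0 for no effect and ±100 for the full control effect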
Method in brief: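 Room-temperature AlphaScreen kinase assay; pre-activated HepG2 lysate as JNK3 source, biotin-GST-cJun(1-79) substrate, 10 uM ATP, compound 15 min preincubation.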

[8] = Primary qHTS for small molecule stabilizers of the endoplasmic reticulum resident proteome: Secreted ER Calcium Modulated Protein (SERCaMP) assay (AID 1508630; active = well fitted curve in the direction sought with a large enough effect; an effect the other way counts as inactive or inconclusive; also: % is scaled to controls: 0 for no effect and ±100 for the full control effect); details: SH-SY5Y GLuc-SERCaMP (Gaussia luciferase released on ER calcium loss) secretion, thapsigargin, luminescence; series mostly up to 38.4 µM
Method in brief: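 GLuc-SERCaMP-expressing SH-SY5Y cells, pretreated 16 h with compound, are challenged with thapsigargin to empty ER calcium stores; after 4 h, coelenterazine is added directly to the medium and luminescence is imaged.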

[9] = molecular target: 3',5'-cyclic-AMP phosphodiesterase 4B (Homo sapiens) (UniProt Q07343); test: qHTS Assay for Inhibitors of PDE-IV (AID 607; active = well fitted activation curve with a large enough effect in the main read-out, with a control signal flat, not every such curve was filed as active; also: % of control where 0% means no effect); details: HEK293 ACTOne CNG channel cells, membrane potential fluorescence; series mostly up to 22.9 µM
Sequence of 3',5'-cyclic-AMP phosphodiesterase 4B (Homo sapiens) (Q07343 whole entry, looked up): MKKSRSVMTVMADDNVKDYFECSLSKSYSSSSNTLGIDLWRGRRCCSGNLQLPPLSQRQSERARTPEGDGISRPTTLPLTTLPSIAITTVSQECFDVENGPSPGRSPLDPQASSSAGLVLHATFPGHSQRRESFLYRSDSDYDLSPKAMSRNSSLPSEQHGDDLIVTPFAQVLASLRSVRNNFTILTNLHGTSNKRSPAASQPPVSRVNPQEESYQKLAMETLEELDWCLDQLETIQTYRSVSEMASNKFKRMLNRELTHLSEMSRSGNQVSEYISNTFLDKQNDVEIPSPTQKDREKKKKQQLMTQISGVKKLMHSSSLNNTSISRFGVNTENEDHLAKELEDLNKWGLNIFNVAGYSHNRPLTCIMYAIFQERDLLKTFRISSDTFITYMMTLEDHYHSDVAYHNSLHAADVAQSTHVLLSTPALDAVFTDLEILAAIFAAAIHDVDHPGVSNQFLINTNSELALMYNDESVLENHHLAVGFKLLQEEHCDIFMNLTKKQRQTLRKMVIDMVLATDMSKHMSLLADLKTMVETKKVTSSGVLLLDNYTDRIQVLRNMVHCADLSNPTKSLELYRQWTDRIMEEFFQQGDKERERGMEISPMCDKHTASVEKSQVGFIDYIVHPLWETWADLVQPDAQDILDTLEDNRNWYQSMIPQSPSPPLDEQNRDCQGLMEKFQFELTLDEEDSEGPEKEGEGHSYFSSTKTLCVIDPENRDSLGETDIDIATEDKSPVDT
Method in brief: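 Cell-based read-out of cAMP via a modified cyclic nucleotide-gated channel and membrane potential dye (535/590 nm) in HEK293 cells expressing PDE4 endogenously. Compounds tested up to 22.9 uM final; 100 uM RO 20-1724 reference.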

[10] = molecular target: Cytochrome P450 3A4 (Homo sapiens) (UniProt P08684); test: qHTS Assay for Activators of Cytochrome P450 3A4 (AID 885; active = well fitted curve in the direction sought with a large enough effect; an effect the other way counts as inactive or inconclusive; also: nearly all actives have a fitted effect of over 65% in size); details: recombinant CYP3A4, Luciferin-PPXE luminescence, 60 min; series mostly up to 57.1 µM
Sequence of Cytochrome P450 3A4 (Homo sapiens) (P08684 whole entry, looked up): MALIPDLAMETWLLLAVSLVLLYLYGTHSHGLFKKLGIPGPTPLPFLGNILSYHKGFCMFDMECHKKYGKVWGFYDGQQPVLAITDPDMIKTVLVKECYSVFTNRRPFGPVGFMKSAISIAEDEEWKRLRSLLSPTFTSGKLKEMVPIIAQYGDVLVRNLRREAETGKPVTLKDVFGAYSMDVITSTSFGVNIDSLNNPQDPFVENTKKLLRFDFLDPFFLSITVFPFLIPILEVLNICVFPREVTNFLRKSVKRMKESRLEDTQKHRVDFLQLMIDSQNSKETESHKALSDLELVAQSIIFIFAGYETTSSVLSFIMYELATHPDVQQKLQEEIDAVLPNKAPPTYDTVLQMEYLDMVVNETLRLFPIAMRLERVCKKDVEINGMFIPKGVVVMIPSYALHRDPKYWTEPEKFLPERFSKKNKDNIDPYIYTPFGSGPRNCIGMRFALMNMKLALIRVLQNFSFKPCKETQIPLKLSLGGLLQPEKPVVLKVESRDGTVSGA
Method in brief: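 Signal was normalized against complete inhibition by 57 uM ketoconazole. The reaction used 20nM CYP3A4 with 25uM Luciferin-PPXE, 10-min compound preincubation and a 60-min NADPH-supported step at RT.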

[11] = molecular target: Cytochrome P450 3A4 (Homo sapiens) (UniProt P08684); test: qHTS Assay for Inhibitors and Substrates of Cytochrome P450 3A4 (AID 884; active = well fitted curve in the direction sought with a large enough effect; an effect the other way counts as inactive or inconclusive; also: % is scaled to controls: 0 for no effect and ±100 for the full control effect; nearly all actives have a fitted effect of over 50% in size); details: recombinant CYP3A4, Luciferin-PPXE luminescence; series mostly up to 57.1 µM
Method in brief: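 20 nM human CYP3A4 with 25 uM Luciferin-PPXE (at KM) in 200 mM KPO4, preincubated 10 min with compound; NADPH regeneration started a 60 min RT reaction. Luciferin detected by luminescence, normalized to 57 uM ketoconazole as full inhibition.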

COc1ncc2nc(CCc3ccccc3)c(=O)n(Cc3ccc(F)cc3)c2n1
inactive: Potency [1] > 11.4 µM | activity change, negative = inhibition [2] -3.95% | activity change, negative = inhibition [3] -13.1% | activity, negative = inhibition [4] 2.49% | Potency [5] > 9.22 µM | Potency [6] > 46 µM | Potency [7] | outcome [8]

COCCn1c(=O)c(-c2ccc(OC)cc2)nc2cnc(Oc3ccc(OC)cc3)nc21
inactive: Potency [1] > 11.4 µM | activity change, negative = inhibition [2] -20.1% | activity change, negative = inhibition [3] 18% | activity, negative = inhibition [4] -7.21% | Potency [5] > 9.22 µM | Potency [6] > 46 µM | Potency [7] | Potency [9] | outcome [8]

COc1cccc(Cn2c(=O)c(-c3cccs3)nc3cnc(Nc4ccccc4)nc32)c1
inactive: Potency [1] > 11.4 µM | activity change, negative = inhibition [2] -5.18% | activity change, negative = inhibition [3] -18.8% | activity, negative = inhibition [4] -0.21% | Potency [5] > 9.22 µM | Potency [6] > 46 µM | Potency [7] | Potency [9] | outcome [8]

COc1ccc(-c2nc3cnc(OC)nc3n(C3CC3)c2=O)cc1
inactive: Potency [1] > 11.4 µM | activity change, negative = inhibition [2] -14.2% | activity change, negative = inhibition [3] -0.173% | activity, negative = inhibition [4] 2.68% | Potency [5] > 9.22 µM | Potency [6] > 46 µM | Potency [7] | Potency [9] | Potency [10] | outcome [8]

O=c1cnc2cnc(Oc3ccccc3)nc2n1C[C@H]1CCCO1
inactive: Potency [1] > 11.4 µM | activity change, negative = inhibition [2] -19.1% | activity change, negative = inhibition [3] -3.47% | activity, negative = inhibition [4] -8.07% | Potency [5] > 9.22 µM | Potency [6] > 46 µM | Potency [7] | outcome [8]

COc1ncc2nc(-c3ccc(F)cc3)c(=O)n(C[C@H]3CCCO3)c2n1
inactive: Potency [1] > 11.4 µM | activity change, negative = inhibition [2] 3.08% | activity change, negative = inhibition [3] -6.14% | activity, negative = inhibition [4] -1.31% | Potency [5] > 9.22 µM | Potency [6] > 46 µM | Potency [7] | Potency [9] | outcome [8]

O=c1c(-c2ccc(F)cc2)nc2cnc(Nc3ccccc3)nc2n1C1CC1
inactive: Potency [1] > 11.4 µM | activity change, negative = inhibition [2] -14% | activity change, negative = inhibition [3] -2.3% | activity, negative = inhibition [4] -3.65% | Potency [5] > 9.22 µM | Potency [6] > 46 µM | Potency [7] | Potency [9] | outcome [8]

COc1ccc(-c2nc3cnc(OC)nc3n(Cc3ccc(F)cc3)c2=O)cc1
inactive: Potency [1] > 11.4 µM | activity change, negative = inhibition [2] 8.95% | activity change, negative = inhibition [3] -6.96% | activity, negative = inhibition [4] 5.66% | Potency [5] > 9.22 µM | Potency [6] > 46 µM | Potency [7] | outcome [8]

O=c1c(-c2ccc(F)c(F)c2)nc2cncnc2n1Cc1ccc(F)cc1
inactive: Potency [1] > 11.4 µM | activity change, negative = inhibition [2] 2.91% | activity change, negative = inhibition [3] -2.88% | activity, negative = inhibition [4] 1.58% | Potency [5] > 9.22 µM | Potency [6] > 46 µM | Potency [7] | Potency [9] | outcome [8]

COc1ncc2nc(C)c(=O)n(C[C@H]3CCCO3)c2n1
inactive: Potency [1] > 11.4 µM | activity change, negative = inhibition [2] -6.08% | activity change, negative = inhibition [3] -9.08% | activity, negative = inhibition [4] -2.46% | Potency [5] > 9.22 µM | Potency [6] > 46 µM | Potency [7] | Potency [9] | outcome [8]

O=c1c(-c2ccccc2)nc2cncnc2n1Cc1ccc(F)cc1
inactive: Potency [1] > 11.4 µM | activity change, negative = inhibition [2] -20% | activity change, negative = inhibition [3] -1.65% | activity, negative = inhibition [4] -6.53% | Potency [5] > 9.22 µM | Potency [6] > 46 µM | Potency [7] | outcome [8]

COCCn1c(=O)c(-c2cc(F)cc(F)c2)nc2cnc(OCc3ccccc3)nc21
inactive: Potency [1] > 11.4 µM | activity change, negative = inhibition [2] 8.07% | activity change, negative = inhibition [3] -6.33% | activity, negative = inhibition [4] -6.5% | Potency [5] > 9.22 µM | Potency [6] > 46 µM | Potency [7] | Potency [9] | outcome [8]

N#Cc1cccc(NC(=O)N2CCC3(CC2)CCN(C(=O)c2cnccn2)CC3)c1
inactive: Potency [1] > 11.4 µM | activity change, negative = inhibition [2] -8.55% | activity change, negative = inhibition [3] -3% | activity, negative = inhibition [4] 2.13% | Potency [6] > 46 µM | Potency [7] | Potency [9] | outcome [8]

COc1ccc(C(=O)N2CCC[C@@]3(CCN(Cc4nccs4)C3)C2)cc1
inactive: Potency [1] > 11.4 µM | activity change, negative = inhibition [2] -5.52% | activity change, negative = inhibition [3] -6.27% | activity, negative = inhibition [4] -1.52% | Potency [6] > 46 µM | Potency [7] | Potency [9] | outcome [8]

COc1ccc(C(=O)N2CCC3(CCN(Cc4nccs4)CC3)CC2)cc1
inactive: Potency [1] > 11.4 µM | activity change, negative = inhibition [2] -14.6% | activity change, negative = inhibition [3] -8.01% | activity, negative = inhibition [4] -11.9% | Potency [6] > 46 µM | Potency [7] | Potency [9] | Potency [11] | outcome [8]

O=C(c1ccncc1)N1CCC2(CCCN(c3ccc(-c4ccccc4)cc3)C2)CC1
inactive: Potency [1] > 11.4 µM | activity change, negative = inhibition [2] -6.85% | activity change, negative = inhibition [3] 14.6% | activity, negative = inhibition [4] -6.26% | Potency [6] > 46 µM | Potency [7] | Potency [9] | outcome [8]

O=C(c1csnn1)N1CCC2(CCCN(c3ncccn3)C2)CC1
inactive: Potency [1] > 11.4 µM | activity change, negative = inhibition [2] 5.51% | activity change, negative = inhibition [3] 2.44% | activity, negative = inhibition [4] 1.38% | Potency [6] > 46 µM | Potency [7] | Potency [9] | outcome [8]
